About 83,000 compounds went through this panel and 20% of them were active in at least one assay; those are over-represented in the sample as a whole.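 Compound tested at a single concentration for 48 hours in 96-well plates; a percent growth value below 10 was scored as active.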 Unmarked numbers belong to inactive results. Activity calls are given as the source filed them.
System: HL-60(TB) leukemia
Assay: NCI-60 one-dose screen, 48 h (100 = growth as untreated, 0 = no growth, -100 = all killed)
Conditions: 10 µM unless noted

Structure (SMILES)	growth
COc1cc(C2C3=C(COC3=O)N(CCO)c3cc4c(cc32)OCCO4)cc(OC)c1OC (stereo not given)	-21.8% (active)
C=C(C)[C@@H]1C[C@H](O)Cc2cc(Cl)cc(Cl)c2N1	112%
COc1cnc2c(c1)C(=O)c1c-2n(CCCNC(C)C)c(=O)c2cc([N+](=O)[O-])ccc12	-65% (active)
O=S(=O)(NCCNc1nccc(-c2c(-c3ccccc3)nc3sccn23)n1)c1ccc(O)cc1	68%
COc1cc(/C=C/c2ccnc3ccccc23)cc(OC)c1OC	15.7%
COc1ccc2oc(=O)cc(-c3nc4ccc(N)cc4[nH]3)c2c1	101%
OCC1OC(O)C(O)C(O)C1O (stereo not given)	120%
O=C(Nc1cc(=O)[nH]c(=O)[nH]1)C(Cl)Cl	99.4%
O=C1Nc2ccccc2/C1=C/c1c[nH]c2ccccc12	102%
COc1c(O[C@@H]2OC(CO)[C@H](O)[C@H](O)C2O)cc2oc3cc(O)c(CC=C(C)C)c(O)c3c(=O)c2c1CC=C(C)C (stereo not given in full)	94.4%
O=C(N/N=C/c1ccccc1O)C(=O)Nc1ccc(F)cc1	29.6%
O=C1CC2C=CCN2C=C1NC(=O)c1ccccc1 (stereo not given)	100%
O=C(Cc1n[nH]c(=O)c2ccccc12)OCc1c(Cl)cccc1Cl	33.7%
O=C([O][Sn]([O]C(=O)c1ccccn1)([c]1ccccc1)[c]1ccccc1)c1ccccn1	68.5%
O=S(=O)(Nc1cc(Sc2cccc3cccnc23)c(O)c2ccccc12)c1ccc(F)cc1	-21.9% (active)
CCN(CC)CCN1C(=O)c2cccc3c(-c4ccc5c(c4)ncn5C4CCCCC4)ccc(c23)C1=O	-15.2% (active)
O=C1OCC2=C1C(c1cccc(Cl)c1)c1cc3c(cc1N2CCO)CCC3 (stereo not given)	-26.3% (active)
COc1ccc2oc(=O)cc(-c3c(C#N)c(N)n4nc(N)c(C#N)c4c3C#N)c2c1	96.4%
CC1CCC(C(C)C)C(NN)C1 (stereo not given)	70.2%
COc1ccc(Cn2cc3c(c2-c2cc(OC)c(OC)c(OC)c2)CCc2cnoc2-3)cc1[N+](=O)[O-]	11%

Structure (SMILES)	growth
N#CCc1ncc(-c2ccc(C(F)(F)F)cc2)c(NC2CCCCCC2)n1	-28.4% [100 µM] (active)
CCN(CC)c1ccc2nc3ccc(N=Nc4ccc(O)cc4)cc3[n+](-c3ccccc3)c2c1	21.8%
NC(=S)N/N=C/c1ccc(OC(=O)COc2ccc(Cl)cc2)cn1	19.3%
N#CC1=C(N)Oc2c(sc3c(Br)cccc23)C1c1ccccn1 (stereo not given)	7.5% (active)
C#C[C@]1(O)CC[C@H]2[C@@H]3CC[C@H]4CC(F)(F)CC[C@]4(C)[C@H]3CC[C@@]21C	107%
NC(C(=O)O)c1ccc([N+](=O)[O-])cc1 (stereo not given)	95.8%
COc1cc(NC(=O)CCSc2nc3ccc(Cl)cc3c(=O)n2Cc2ccccc2)cc(OC)c1OC	99.6%
O=C1C(=O)c2c(nc3ncccn23)-c2ccccc21	-51% (active)
COc1ccc(Oc2ccc(/C=C/C(=O)c3ccc(OC)c(OC)c3)cc2)cc1	-61.4% (active)
CC(C)(C)OC(=O)CN1CCc2c(sc3ncnc(N/N=C/c4ccccc4Br)c23)C1	92.1%
O=C(CSc1nnc(Cc2ccccc2Nc2c(Cl)cccc2Cl)n1-c1ccccc1)N1N=C(c2ccc3ccccc3c2)CC1c1ccc(Cl)cc1 (stereo not given)	98%
COCCNC(=O)Nc1ccc2nc(-c3cccs3)c(-c3cccs3)nc2c1	81.5%
COc1ccc(-c2nc([C@@H](C)Sc3nc(N)cc(N)n3)c(C)s2)cc1OCCN1CCOCC1	105%
COc1ccc2c(c1)C(=O)/C(=C/c1ccc(OCC(=O)c3ccc(Cl)cc3)cc1)O2	70.2%
CCCc1cc(=O)oc2c3c(c4c(c12)OC(C)(C)CC4)OC(C)[C@H](C)[C@@H]3O (stereo not given in full)	109%
O=c1oc2ccc(Cl)cc2cc1-c1cs/c(=N/N=C\c2ccc(Cl)cc2)n1/N=C/c1ccc(Cl)cc1	95.1%
O=C(Nc1ccccc1)NS(=O)(=O)c1c[nH]c(=S)[nH]c1=O	77.8%
O=C(C[P+](c1ccccc1)(c1ccccc1)c1ccccc1)c1ccccc1	93.1%
FC(F)(F)c1cc(-c2nnc3n2N=C(N2CCCC2)CS3)cc(C(F)(F)F)c1	113%
O=S(=O)(Nc1cccc2cc(OS(=O)(=O)c3ccccc3)ccc12)c1ccccc1	41.4%

— PubChem BioAssay (NCI)
